Results from PubChem BioAssay (NCATS).
Records with an inconclusive call do not appear. Calls of active or inactive are those of the source. The call rests on the fitted dose curve; in most records, active means well fitted curve in the direction sought with a large enough effect; inconclusive means small, poorly fitted or top-dose-only effect, or another doubt; inactive means no such curve, though single readings can be large; an effect the other way counts as inactive or inconclusive.

Key:
[1] = tested on: NIH3T3; experiment: qHTS assay to identify novel small-molecules to repurpose for Merkel cell carcinoma treatment (AID 1296009); conditions: MCC and control cell lines, CellTiter-Glo viability, 72 h; series mostly up to 44.8 µM; further: nearly all actives have a fitted effect of over 60% in size
How it was run: (§1)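 Dose-response viability screen; 72 hr exposure at 37 degree celsius; CellTiter-Glo added, 10 min room temperature, luminescence read; RLUs scaled between no-cell and DMSO wells.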

[2] = tested on: C33A; experiment: Primary qHTS to identify gynecologic anti-cancer compounds using libraries of approved drugs and bioactive compounds (AID 1345084); conditions: Gynecologic cancer cell panel viability, ATPlite luminescence, 48 h; series mostly up to 57.5 µM; further: nearly all actives have a fitted effect of over 55% in size
How it was run: (§2)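 Cells, 1,000 per well, were allowed to settle for 16 h at 37 C before compound addition. Five concentrations were tested for 48 h, and viability was read by ATPlite luminescence after 15 min at room temperature.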

[3] = tested on: CAOV3; experiment: as above; conditions: Gynecologic cancer cell panel viability, ATPlite luminescence, 48 h; series mostly up to 57.5 µM
How it was run: as §2

[4] = tested on: CASKI; experiment: as above; conditions: Gynecologic cancer cell panel viability, ATPlite luminescence, 48 h; series mostly up to 57.5 µM
How it was run: as §2

[5] = tested on: Es-2; experiment: as above; conditions: Gynecologic cancer cell panel viability, ATPlite luminescence, 48 h; series mostly up to 57.5 µM
How it was run: as §2

[6] = tested on: HeLa; experiment: as above; conditions: Gynecologic cancer cell panel viability, ATPlite luminescence, 48 h; series mostly up to 57.5 µM
How it was run: as §2

[7] = tested on: Hek293T; experiment: as above; conditions: Gynecologic cancer cell panel viability, ATPlite luminescence, 48 h, control line for the selectivity index; series mostly up to 57.5 µM
How it was run: as §2

[8] = tested on: JEG-3; experiment: as above; conditions: Gynecologic cancer cell panel viability, ATPlite luminescence, 48 h; series mostly up to 57.5 µM
How it was run: as §2

[9] = tested on: OV90; experiment: as above; conditions: Gynecologic cancer cell panel viability, ATPlite luminescence, 48 h; series mostly up to 57.5 µM
How it was run: as §2

[10] = tested on: PA-1; experiment: as above; conditions: Gynecologic cancer cell panel viability, ATPlite luminescence, 48 h; series mostly up to 57.5 µM
How it was run: as §2

[11] = tested on: SKOV3; experiment: as above; conditions: Gynecologic cancer cell panel viability, ATPlite luminescence, 48 h; series mostly up to 57.5 µM
How it was run: as §2

[12] = tested on: Tov-21-G; experiment: as above; conditions: Gynecologic cancer cell panel viability, ATPlite luminescence, 48 h; series mostly up to 57.5 µM
How it was run: as §2

[13] = tested on: Tov112D; experiment: as above; conditions: Gynecologic cancer cell panel viability, ATPlite luminescence, 48 h; series mostly up to 57.5 µM
How it was run: as §2

[14] = tested on: MKL-2; experiment: qHTS assay to identify novel small-molecules to repurpose for Merkel cell carcinoma treatment (AID 1296009); conditions: MCC and control cell lines, CellTiter-Glo viability, 72 h; further: nearly all actives have a fitted effect of over 60% in size
How it was run: as §1

[15] = Drug repurposing screens with cells derived from glioblastoma tumor samples (AID 1345199); conditions: GBM patient neurospheres viability, ATP luminescence, 48 h; further: nearly all actives have a fitted effect of over 40% in size; on activity, negative = cell killing: on the % scale 0 is the no-effect control and ±100 the full control effect
How it was run: (§3)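 Primary testing used CD133+ neurospheres from four GBM patients, seven concentrations, 48 h exposure and ATP-based viability; confirmation added three slower-growing patient lines.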

[16] = tested on: astro; experiment: as above; conditions: viability, ATP luminescence, 48 h; series mostly up to 45.9 µM
How it was run: as §3
Potency means the concentration at half of the fitted maximal effect.

CCC(=O)N1CCOc2c(cc(-c3ccc(OC)c(OC)c3)cc2OC[C@H]2CCCN(C)C2)C1
inactive: Potency [1] | Potency [2] | Potency [3] | Potency [4] | Potency [5] | Potency [6] | Potency [7] | Potency [8] | Potency [9] | Potency [10] | Potency [11] | Potency [12] | Potency [13]

COc1cc(C(C)=O)c(OC)c2c1OC(C)(C)C=C2
inactive: Potency [1] | Potency [2] | Potency [3] | Potency [4] | Potency [5] | Potency [6] | Potency [7] | Potency [8] | Potency [9] | Potency [10] | Potency [11] | Potency [12] | Potency [13]

CCN(CC)C(=O)C(c1ccccc1)N1CCN(c2ccc(NC(=O)c3ccccc3-c3cccnc3)cc2F)CC1 (stereo not given)
inactive: Potency [1] | Potency [2] | Potency [3] | Potency [4] | Potency [5] | Potency [6] | Potency [7] | Potency [8] | Potency [9] | Potency [10] | Potency [11] | Potency [12] | Potency [13]

CN1CCN(C2=Nc3ccccc3Nc3ccc(OS(=O)(=O)C(F)(F)F)cc32)CC1
inactive: Potency [1] | Potency [2] | Potency [3] | Potency [4] | Potency [5] | Potency [6] | Potency [7] | Potency [8] | Potency [9] | Potency [10] | Potency [11] | Potency [12] | Potency [13]

CN[C@H]1CC[C@@H](c2ccc(Cl)c(Cl)c2)c2ccccc21
active: Potency [14] 8.41 µM | Potency [4] 28.2 µM | Potency [11] 28.2 µM | Potency ([15]; tumour line A) 2.24 µM | Potency ([15]; tumour line B) 17.8 µM | Potency ([15]; tumour line D) 6.31 µM | Potency [16] 20 µM
inactive: activity, negative = cell killing ([15]; at 46.1 µM (top of the series), tumour line C) 17.5%

CC1=C2C[C@@]3(C)C(CCC[C@@H]3C)C(O)C2OC1=O (stereo not given in full)
inactive: Potency [1] | Potency [2] | Potency [3] | Potency [4] | Potency [5] | Potency [6] | Potency [7] | Potency [8] | Potency [9] | Potency [10] | Potency [11] | Potency [12] | Potency [13]

CC(C)c1cc(-c2ccc(F)c3ccccc23)nc(N)n1
inactive: Potency [1] | Potency [2] | Potency [3] | Potency [4] | Potency [5] | Potency [6] | Potency [7] | Potency [8] | Potency [9] | Potency [10] | Potency [11] | Potency [12] | Potency [13]

CNCCCC1(c2ccccc2)OC(C)(C)c2ccccc21 (stereo not given)
inactive: Potency [1] | Potency [2] | Potency [3] | Potency [4] | Potency [5] | Potency [6] | Potency [7] | Potency [8] | Potency [9] | Potency [10] | Potency [11] | Potency [12] | Potency [13]

O=C(N[C@H]1CCN(C(=O)c2cc(C(F)(F)F)cc(C(F)(F)F)c2)[C@H](Cc2ccc(Cl)cc2)C1)c1ccnc2ccccc12
inactive: Potency [1] | Potency [2] | Potency [3] | Potency [4] | Potency [5] | Potency [6] | Potency [7] | Potency [8] | Potency [9] | Potency [10] | Potency [11] | Potency [12] | Potency [13]

C[C@@H]1CN(CC(=O)N2CC(C)(C)c3ncc(Cc4ccc(F)cc4)cc32)[C@@H](CN2CCOC[C@H]2C)CN1
inactive: Potency [1]

CC(=O)C1=C(O)C=C2Oc3c(C(C)=O)c(O)c(C)c(O)c3[C@]2(C)C1=O
inactive: Potency [1] | Potency [2] | Potency [3] | Potency [4] | Potency [5] | Potency [6] | Potency [7] | Potency [8] | Potency [9] | Potency [10] | Potency [11] | Potency [12] | Potency [13]

C1=Cc2ccccc2C(=C2CCN(CCCCc3nn[nH]n3)CC2)c2ccccc21
inactive: Potency [1] | Potency [2] | Potency [3] | Potency [4] | Potency [5] | Potency [6] | Potency [7] | Potency [8] | Potency [9] | Potency [10] | Potency [11] | Potency [12] | Potency [13]

CC[C@H](C)/C=C(C)/C=C/C1=CC2=C(Cl)C(=O)[C@](C)(O)[C@H](OC(C)=O)[C@H]2CO1
inactive: Potency [1] | Potency [2] | Potency [3] | Potency [4] | Potency [5] | Potency [6] | Potency [7] | Potency [8] | Potency [9] | Potency [10] | Potency [11] | Potency [12] | Potency [13]

O=C(c1ccccn1)N(Cc1cccs1)C1(C(=O)NC2CCCCC2)CCCCC1
inactive: Potency [1] | Potency [2] | Potency [3] | Potency [4] | Potency [5] | Potency [6] | Potency [7] | Potency [8] | Potency [9] | Potency [10] | Potency [11] | Potency [12] | Potency [13]

CC1=CC2/C=C(\C)CCC(O)C/C=C/C(=O)OC23C(=O)NC(CC(C)C)C3C1C (stereo not given)
inactive: Potency [1] | Potency [2] | Potency [3] | Potency [4] | Potency [5] | Potency [6] | Potency [7] | Potency [8] | Potency [9] | Potency [10] | Potency [11] | Potency [12] | Potency [13]

C[C@@]12C(=O)N(c3ccc(C(=O)Nc4cccc5cccnc45)cc3)C(=O)[C@@H]1[C@@H]1C=C[C@H]2C1
inactive: Potency [1] | Potency [2] | Potency [3] | Potency [4] | Potency [5] | Potency [6] | Potency [7] | Potency [8] | Potency [9] | Potency [10] | Potency [11] | Potency [12]
